Values joined by “and” are separate entries in the source; they are usually repeats but may differ in a detail not shown here. Equal entries are not always repeated. Screen size: about 5,500 compounds; about 2,000 (36%) were called active. About 18% were inconclusive and are not listed. No stated cut-off is given here; in the data, active means normalized growth mostly below about 0.91 (no sharp cut-off); inconclusive means no clear call, values can overlap the other calls; inactive means mostly above about 0.92. The list shows a part of the results.
Test: chemical genetic growth profiling, strain panel (AID 1159580);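 further: tested at 20 µM; growth read once vehicle control cultures reached saturation at 30 °C; 1 = growth at the plate median or of vehicle wells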
Details: growth OD

Measured: normalized growth

CCOC(=O)C(C)(C)Oc1ccc(Cl)cc1
inactive: S. cerevisiae deletion strains, locus YJR075W, strain HOC1, stronger effect = lower value 1.01 and 0.998 | S. cerevisiae deletion strains, locus YKL009W, strain mrt4, stronger effect = lower value 1.02 | S. cerevisiae deletion strains, locus YKL068W, stronger effect = lower value 1 | S. cerevisiae deletion strains, locus YKL085W, strain MDH1 (second series), stronger effect = lower value 1.01 | S. cerevisiae deletion strains, locus YKL085W, strain MDH1, stronger effect = lower value 1.01 | S. cerevisiae deletion strains, locus YKL160W, strain elf1, stronger effect = lower value 0.98 | S. cerevisiae deletion strains, locus YKL190W, strain CNB1, stronger effect = lower value 1.01 | S. cerevisiae deletion strains, locus YKR001C, strain vps1, stronger effect = lower value 0.975 | S. cerevisiae deletion strains, locus YKR026C, strain gcn3, stronger effect = lower value 0.974 | S. cerevisiae deletion strains, locus YKR091W, strain srl3, stronger effect = lower value 0.978 | S. cerevisiae deletion strains, locus YLL001W, strain dnm1, stronger effect = lower value 0.987 | S. cerevisiae deletion strains, locus YLL026W, stronger effect = lower value 0.97 | S. cerevisiae deletion strains, locus YLL041C, strain sdh2, stronger effect = lower value 0.983 | S. cerevisiae deletion strains, locus YLR027C, strain aat2, stronger effect = lower value 0.994 | S. cerevisiae deletion strains, locus YLR039C, strain RIC1, stronger effect = lower value 0.986 | S. cerevisiae deletion strains, locus YLR058C, strain SHM2, stronger effect = lower value 1.01 | S. cerevisiae deletion strains, locus YLR102C, strain apc9, stronger effect = lower value 0.996 | S. cerevisiae deletion strains, locus YLR113W, strain HOG1, stronger effect = lower value 0.943 | S. cerevisiae deletion strains, locus YLR221C, strain rsa3, stronger effect = lower value 0.985 | S. cerevisiae deletion strains, locus YLR258W, strain gsy2, stronger effect = lower value 0.986 | S. cerevisiae deletion strains, locus YLR262C, strain YPT6 (second series), stronger effect = lower value 0.965 | S. cerevisiae deletion strains, locus YLR262C, strain YPT6, stronger effect = lower value 0.985 | S. cerevisiae deletion strains, locus YLR268W, strain sec22, stronger effect = lower value 1 | S. cerevisiae deletion strains, locus YLR320W, strain mms22, stronger effect = lower value 0.944 | S. cerevisiae deletion strains, locus YLR330W, strain CHS5, stronger effect = lower value 1 | S. cerevisiae deletion strains, locus YLR342W, strain FKS1 (second series), stronger effect = lower value 0.988 | S. cerevisiae deletion strains, locus YLR342W, strain FKS1, stronger effect = lower value 0.981 | S. cerevisiae deletion strains, locus YLR357W, strain rsc2, stronger effect = lower value 1 | S. cerevisiae deletion strains, locus YLR370C, strain arc18, stronger effect = lower value 0.983 | S. cerevisiae deletion strains, locus YLR371W, strain rom2, stronger effect = lower value 0.971 | S. cerevisiae deletion strains, locus YLR384C, strain iki3, stronger effect = lower value 0.969 | S. cerevisiae deletion strains, locus YLR418C, strain cdc73, stronger effect = lower value 0.985 | S. cerevisiae deletion strains, locus YML016C, strain PPZ1, stronger effect = lower value 1 | S. cerevisiae deletion strains, locus YML032C, strain rad52, stronger effect = lower value 0.992 | S. cerevisiae deletion strains, locus YML120C, strain ndi1, stronger effect = lower value 0.986 | S. cerevisiae deletion strains, locus YML124C, strain tub3, stronger effect = lower value 0.998 | S. cerevisiae deletion strains, locus YMR058W, strain fet3, stronger effect = lower value 0.987 | S. cerevisiae deletion strains, locus YMR078C, strain ctf18, stronger effect = lower value 0.999 | S. cerevisiae deletion strains, locus YMR125W, strain sto1, stronger effect = lower value 0.963 | S. cerevisiae deletion strains, locus YMR129W, stronger effect = lower value 0.994 | S. cerevisiae deletion strains, locus YMR205C, strain PFK2, stronger effect = lower value 0.934 | S. cerevisiae deletion strains, locus YMR223W, strain ubp8, stronger effect = lower value 0.996 | S. cerevisiae deletion strains, locus YMR231W, strain pep5, stronger effect = lower value 0.983 | S. cerevisiae deletion strains, locus YMR307W, strain GAS1, stronger effect = lower value 0.996 | S. cerevisiae deletion strains, locus YNL067W, strain RPL9B, stronger effect = lower value 1.01 | S. cerevisiae deletion strains, locus YNL071W, strain lat1, stronger effect = lower value 0.98 | S. cerevisiae deletion strains, locus YNL128W, strain TEP1, stronger effect = lower value 1.01 | S. cerevisiae deletion strains, locus YNL175C, strain NOP13, stronger effect = lower value 1.01 | S. cerevisiae deletion strains, locus YNL183C, strain NPR1, stronger effect = lower value 0.933 | S. cerevisiae deletion strains, locus YNL197C, strain WHI3, stronger effect = lower value 1.01 | S. cerevisiae deletion strains, locus YNL209W, strain ssb2, stronger effect = lower value 0.992 | S. cerevisiae deletion strains, locus YNL224C, strain SQS1, stronger effect = lower value 0.991 | S. cerevisiae deletion strains, locus YNL233W, strain BNI4, stronger effect = lower value 0.999 | S. cerevisiae deletion strains, locus YNL248C, strain rpa49, stronger effect = lower value 0.979 | S. cerevisiae deletion strains, locus YNL250W, strain rad50, stronger effect = lower value 1.02 | S. cerevisiae deletion strains, locus YNL271C, strain bni1, stronger effect = lower value 0.997 | S. cerevisiae deletion strains, locus YNL298W, strain CLA4, stronger effect = lower value 1 | S. cerevisiae deletion strains, locus YNL307C, strain MCK1, stronger effect = lower value 1 | S. cerevisiae deletion strains, locus YNL322C, strain KRE1 (second series), stronger effect = lower value 0.973 | S. cerevisiae deletion strains, locus YNL322C, strain KRE1, stronger effect = lower value 1.01 and 1 | S. cerevisiae deletion strains, locus YNR049C, strain mso1, stronger effect = lower value 0.985 | S. cerevisiae deletion strains, locus YNR052C, strain pop2, stronger effect = lower value 1 | S. cerevisiae deletion strains, locus YOL006C, strain TOP1, stronger effect = lower value 1.01 | S. cerevisiae deletion strains, locus YOL012C, strain htz1 0.891 | S. cerevisiae deletion strains, locus YOL147C, strain pex11, stronger effect = lower value 0.988 | S. cerevisiae deletion strains, locus YOR001W, strain rrp6, stronger effect = lower value 0.976 | S. cerevisiae deletion strains, locus YOR061W, strain CKA2, stronger effect = lower value 1.01 | S. cerevisiae deletion strains, locus YOR069W, strain VPS5, stronger effect = lower value 1 | S. cerevisiae deletion strains, locus YOR070C, strain gyp1, stronger effect = lower value 0.995 | S. cerevisiae deletion strains, locus YOR080W, strain dia2, stronger effect = lower value 0.97 | S. cerevisiae deletion strains, locus YOR083W, strain WHI5 (second series), stronger effect = lower value 1.03 | S. cerevisiae deletion strains, locus YOR083W, strain WHI5, stronger effect = lower value 0.982 | S. cerevisiae deletion strains, locus YOR106W, strain vam3, stronger effect = lower value 0.999 | S. cerevisiae deletion strains, locus YOR136W, strain idh2, stronger effect = lower value 1 | S. cerevisiae deletion strains, locus YOR144C, strain elg1, stronger effect = lower value 0.995 | S. cerevisiae deletion strains, locus YOR184W, strain ser1, stronger effect = lower value 0.943 | S. cerevisiae deletion strains, locus YOR231W, strain MKK1, stronger effect = lower value 0.94 | S. cerevisiae deletion strains, locus YOR265W, strain rbl2, stronger effect = lower value 0.991 | S. cerevisiae deletion strains, locus YOR270C, strain vph1, stronger effect = lower value 0.987 | S. cerevisiae deletion strains, locus YOR290C, strain snf2, stronger effect = lower value 0.976 | S. cerevisiae deletion strains, locus YOR316C, strain cot1, stronger effect = lower value 0.997 | S. cerevisiae deletion strains, locus YPL051W, strain arl3, stronger effect = lower value 0.984 | S. cerevisiae deletion strains, locus YPL055C, strain LGE1, stronger effect = lower value 0.999 | S. cerevisiae deletion strains, locus YPL078C, strain atp4, stronger effect = lower value 0.985 | S. cerevisiae deletion strains, locus YPL106C, strain sse1, stronger effect = lower value 0.951 | S. cerevisiae deletion strains, locus YPL240C, strain hsp82, stronger effect = lower value 0.988 | S. cerevisiae deletion strains, locus YPL241C, strain CIN2, stronger effect = lower value 0.997 | S. cerevisiae deletion strains, locus YPL256C, strain CLN2, stronger effect = lower value 0.923 | S. cerevisiae deletion strains, locus YPR119W, strain clb2, stronger effect = lower value 0.993 | S. cerevisiae deletion strains, locus YPR141C, strain kar3, stronger effect = lower value 0.992 | S. cerevisiae deletion strains, locus YPR163C, strain tif3, stronger effect = lower value 0.995 | S. cerevisiae deletion strains, locus YPR167C, strain met16, stronger effect = lower value 1 | S. cerevisiae deletion strains, strain wtn01, stronger effect = lower value 0.993 | S. cerevisiae strains, strain wild type, stronger effect = lower value 1

Source: PubChem BioAssay AID1159580 (chemical genetic matrix, 2015)
